Reference: PubChem BioAssay (Tox21)
Results filed as inconclusive are left out. A call without a number means that no potency is given here. A number with no mark means an inactive call. The source made the active and inactive calls. Unless noted, calls come from the whole dose curve.

Columns and labels:
[1] = qHTS assay to identify small molecule agonists of the NFkB signaling pathway (AID 1159509; active = well fitted curve in the direction sought with a large enough effect in the signal ratio in the repeat runs, not every such curve was filed as active; the % refers to the signal ratio; note: series mostly up to about 61 µM)
Outline: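 Pathway activation was measured in ME-180 cells stably expressing beta-lactamase under NF-kB response element control. Substrate cleavage was read as the 460/530 nm emission shift after 5 hr compound incubation.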

[2] = qHTS assay to identify small molecule agonists of the NFkB signaling pathway - cell viability counter screen (AID 1159515); note: series mostly up to about 61 µM; nearly all actives have a fitted effect of over 55% in size
Outline: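 Counter screen run alongside the NFkB-bla agonist assay: ME-180 reporter cells exposed to compounds for 5 hr, then lysed with CellTiter-Glo in the same wells. Luminescence, read after 30 min, reflects viable cells.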

[3] = qHTS assay to identify small molecule agonists of the endoplasmic reticulum stress response signaling pathway (AID 1159516; active = well fitted activation curve with a large enough effect in the signal ratio in the repeat runs, not every such curve was filed as active; the % refers to the signal ratio)
Outline: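 For this screen, HeLa cells stably carrying beta-lactamase under the ER stress response element received test compounds, positive controls or DMSO for 5 hr at 37 C; B/G FRET substrate was then added and dual-wavelength emission recorded.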

[4] = qHTS assay to identify small molecule antagonists of the retinoid-related orphan receptor gamma (ROR-gamma) signaling pathway - cell viability counter screen (AID 1159520; active = well fitted curve in the direction sought with a large enough effect in the repeat runs; an effect the other way counts as inactive or inconclusive; note: nearly all actives have a fitted effect of over 50% in size)
Outline: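 Cytotoxicity was read from cellular ATP (CellTiter-Glo luminescence) after 16 hr at 37 C with 1 uM doxycycline induction. The inducer was added 2 hr after compound transfer to Tet-on ROR gamma CHO cells.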

[5] = target: Nuclear receptor ROR-gamma (Homo sapiens) (UniProt P51449); test: qHTS assay to identify small molecule antagonists of the retinoid-related orphan receptor gamma (ROR-gamma) signaling pathway (AID 1159521; active = well fitted curve in the direction sought with a large enough effect in the repeat runs; an effect the other way counts as inactive or inconclusive; note: nearly all actives have a fitted effect of over 50% in size; note: potency is the fitted concentration of half-maximal effect)
Outline: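 RORγ antagonism is scored from reduced reporter luminescence in Tet-on CHO cells. Induction used 1 uM final doxycycline hyclate for 16 h at 37 C, following a 2 h compound exposure.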

[6] = qHTS assay to identify small molecule agonists of the AP-1 signaling pathway - cell viability counter screen (AID 1159525); note: nearly all actives have a fitted effect of over 55% in size
Outline: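 Intracellular ATP by Cell Titer Glo luminescence (30 min, RT) in the same ME-180 AP-1-bla wells after the 5 h compound exposure at 37 °C. Normalised to tetra n-octyl ammonium bromide and DMSO controls.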

[7] = qHTS assay to identify small molecule agonists of the AP-1 signaling pathway (AID 1159526)
[8] = target: Retinoic acid receptor RXR-alpha (Homo sapiens) (UniProt P19793); test: qHTS assay to identify small molecule agonists of the RXR signaling pathway (AID 1159527); note: nearly all actives have a fitted effect of over 35% in size; note: potency is the fitted concentration of half-maximal effect
Outline: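 qHTS of the Tox21 10K library in GeneBLAzer RXR-alpha HEK 293T cells carrying a beta-lactamase reporter […]; 16 hr treatment, 9-cis retinoic acid as agonist control, FRET read-out.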

[9] = qHTS assay to identify small molecule antagonists of the vitamin D receptor (VDR) signaling pathway - cell viability counter screen (AID 743225; active = well fitted curve in the direction sought with a large enough effect in the repeat runs; an effect the other way counts as inactive or inconclusive; note: nearly all actives have a fitted effect of over 50% in size; note: potency is the fitted concentration of half-maximal effect)
Outline: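 Cells (VDR-UAS-bla HEK 293T) are plated, rested 4 h at 37C, dosed with compound and 3 nM final 1-alpha,25-dihydroxy vitamin D3, and incubated 16 h. Viability is taken from CellTiter-Glo luminescence in the reporter wells.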

[10] = qHTS assay to identify small molecule agonists of the endoplasmic reticulum stress response signaling pathway - cell viability counter screen (AID 1159517); note: series mostly up to about 61 µM; nearly all actives have a fitted effect of over 50% in size
Outline: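 ESRE-bla HeLa cells (1,500/well) were plated overnight at 37 C and exposed to compounds for 5 hr. After the 2 hr beta-lactamase substrate read, CellTiter-Glo went into the same wells, and luminescence was read after 30 min at room temperature.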

Sequence of Retinoic acid receptor RXR-alpha (Homo sapiens) (P19793 whole entry, looked up): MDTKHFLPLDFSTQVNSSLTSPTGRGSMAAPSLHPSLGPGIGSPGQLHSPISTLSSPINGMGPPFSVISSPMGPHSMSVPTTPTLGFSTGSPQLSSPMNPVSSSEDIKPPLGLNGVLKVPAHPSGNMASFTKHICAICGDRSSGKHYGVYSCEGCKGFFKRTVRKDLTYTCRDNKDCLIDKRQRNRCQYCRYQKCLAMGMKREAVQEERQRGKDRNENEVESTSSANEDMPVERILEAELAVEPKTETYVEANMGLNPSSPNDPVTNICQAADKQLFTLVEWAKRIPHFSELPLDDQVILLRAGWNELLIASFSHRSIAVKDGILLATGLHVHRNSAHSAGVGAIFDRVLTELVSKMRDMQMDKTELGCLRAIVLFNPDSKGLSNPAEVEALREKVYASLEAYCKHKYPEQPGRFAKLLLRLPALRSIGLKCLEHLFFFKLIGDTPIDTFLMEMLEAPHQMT

| Structure (SMILES) | outcome [1] | outcome [2] | outcome [3] | Potency [4] | Potency [5] | outcome [6] | outcome [7] | Potency [8] | Potency [9] | outcome [10] |
| --- | --- | --- | --- | --- | --- | --- | --- | --- | --- | --- |
| C=CC(=C)CCCC(C)(C)OC(C)=O | inactive | inactive | inactive | inactive | inactive | inactive | inactive | inactive | – | – |
| COc1ccccc1N=Nc1c(S(=O)(=O)O)cc2cc(S(=O)(=O)O)cc(NC(C)=O)c2c1O | inactive | inactive | inactive | – | – | inactive | inactive | inactive | inactive | inactive |
| NC(=O)Nc1ccc(Cl)c(Cl)c1 | inactive | inactive | inactive | – | – | – | inactive | – | inactive | inactive |
| c1ccc(COCc2ccccc2)cc1 | inactive | inactive | inactive | inactive | inactive | inactive | inactive | – | inactive | – |
| CO[C@H]1O[C@H](CO)[C@@H](O)[C@H](O)[C@H]1O | inactive | inactive | inactive | inactive | inactive | inactive | inactive | inactive | inactive | – |
| OC/C(Br)=C(\Br)CO | inactive | inactive | inactive | inactive | inactive | inactive | inactive | inactive | inactive | – |
| Cc1cc(O)c(C(C)C)cc1Cl | inactive | inactive | inactive | inactive | inactive | inactive | – | inactive | inactive | – |
| Cc1nc2ccccn2c(=O)c1CCN1CCC(C(=O)c2ccc(F)cc2)CC1 | inactive | inactive | inactive | inactive | inactive | – | inactive | inactive | – | – |
| COCCOC(=O)C1=C(C)NC(C)=C(C(=O)OC/C=C/c2ccccc2)C1c1cccc([N+](=O)[O-])c1 (stereo not drawn) | inactive | inactive | inactive | – | – | – | – | – | inactive | inactive |
| C[N+]1(C)CCC(=C(c2ccccc2)c2ccccc2)CC1 | inactive | inactive | inactive | inactive | inactive | inactive | inactive | inactive | inactive | – |
| O=Cc1c(Cl)cccc1Cl | inactive | inactive | inactive | – | – | inactive | inactive | – | inactive | inactive |
| COc1cc2ncnc(Nc3ccc(F)c(Cl)c3)c2cc1OCCCN1CCOCC1 | inactive | inactive | inactive | – | 11.9 µM (active) | – | inactive | – | inactive | inactive |
| CC(C)(C)C(=O)O | inactive | inactive | inactive | inactive | inactive | inactive | inactive | 39.1 µM (active) | inactive | – |
| C(=C\c1ccccc1)/CN1CCN(C(c2ccccc2)c2ccccc2)CC1 | inactive | inactive | inactive | – | – | inactive | – | – | inactive | inactive |
| Cc1nc2ccccc2s1 | inactive | inactive | inactive | inactive | inactive | inactive | inactive | inactive | inactive | – |
| CCC(=O)OC/C=C/c1ccccc1 | inactive | inactive | inactive | inactive | inactive | inactive | inactive | inactive | inactive | – |
| CC1=C(/C=C/C(C)=C\C=C\C(C)=C\C(=O)O)C(C)(C)CCC1 | inactive | inactive | inactive | – | – | inactive | inactive | – | – | inactive |
| CCN(CC)CCNC(=O)c1ccc(NC(C)=O)cc1 | inactive | inactive | inactive | inactive | inactive | inactive | inactive | – | inactive | – |
| Cc1c(C(=O)NN2CCCCC2)nn(-c2ccc(Cl)cc2Cl)c1-c1ccc(Cl)cc1 | inactive | inactive | inactive | – | – | inactive | inactive | – | – | inactive |
| CCCCC(CC)CNCC(CC)CCCC (stereo not drawn) | inactive | inactive | inactive | inactive | inactive | inactive | inactive | – | inactive | – |
| c1cc[c]([Bi]([c]2ccccc2)[c]2ccccc2)cc1 | inactive | inactive | inactive | – | 30.6 µM (active) | – | – | – | inactive | inactive |
| COC(=O)c1cc(S(N)(=O)=O)ccc1OC | inactive | inactive | inactive | inactive | inactive | inactive | inactive | inactive | inactive | – |
| CCCCC/C(=C\c1ccccc1)CO | inactive | inactive | inactive | – | inactive | – | – | inactive | – | inactive |
| CC[C@@H]([C@H](C)O)n1ncn(-c2ccc(N3CCN(c4ccc(OC[C@@H]5CO[C@@](Cn6cncn6)(c6ccc(F)cc6F)C5)cc4)CC3)cc2)c1=O | inactive | inactive | inactive | – | 0.944 µM (active) | – | inactive | – | 23.9 µM (active) | inactive |
| CC(=N\O)/C(C)=N/O | inactive | inactive | inactive | – | – | inactive | inactive | inactive | – | inactive |
| O=C(CCC1CCN(Cc2ccccc2)CC1)c1ccc2c(c1)NCCCC2 | inactive | inactive | inactive | inactive | – | inactive | – | inactive | – | – |
